Measured values taken from ChEMBL document CHEMBL3988442, “University of Dundee, Small-Polar-MMV Screening Library” (2021).

Assays:
[1] = biological target: T1, Aspartate--tRNA(Asp/Asn) ligase (Mycobacterium tuberculosis (strain ATCC 25618 / H37Rv)) (UniProt P9WFW3); assay: Assay for Asp RNA synthetase-1 from Mycobacterium tuberculosis; type: functional; set-up: scale not given: direction of the effect not stated beside the values; conditions: 30 µM; note: in the data most compounds retested in dose-response had high values
T1 sequence (whole entry): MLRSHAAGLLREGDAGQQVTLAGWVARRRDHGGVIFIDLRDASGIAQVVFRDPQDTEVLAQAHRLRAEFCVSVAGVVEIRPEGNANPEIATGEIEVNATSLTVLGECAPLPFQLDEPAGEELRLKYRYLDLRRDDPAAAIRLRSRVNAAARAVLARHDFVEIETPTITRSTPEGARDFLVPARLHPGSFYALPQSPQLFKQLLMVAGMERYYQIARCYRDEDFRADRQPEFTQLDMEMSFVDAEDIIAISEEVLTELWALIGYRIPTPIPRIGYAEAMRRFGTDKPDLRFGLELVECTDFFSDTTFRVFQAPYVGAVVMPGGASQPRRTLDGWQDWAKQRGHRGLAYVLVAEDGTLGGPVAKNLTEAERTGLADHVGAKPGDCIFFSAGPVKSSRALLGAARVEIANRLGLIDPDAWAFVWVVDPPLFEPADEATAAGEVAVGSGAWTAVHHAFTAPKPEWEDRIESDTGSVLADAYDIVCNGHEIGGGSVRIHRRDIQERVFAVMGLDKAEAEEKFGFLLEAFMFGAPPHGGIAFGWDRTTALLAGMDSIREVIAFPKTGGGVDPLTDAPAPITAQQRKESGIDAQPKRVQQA

[2] = biological target: Shiga toxin 2 (Escherichia coli O157:H7) (UniProt P09385+P09386); assay: E. coli 0.157:H7 Shiga Toxin SOP - stx2 screening assay; type: functional; set-up: scale not given: direction of the effect not stated beside the values; conditions: 30 µM

| Structure (SMILES) | Percent Effect [1] | Percent Effect [2] |
| --- | --- | --- |
| O=C(O)[C@]12CCCN(Cc3ccccc3)C[C@H]1CN(c1ncccn1)C2 | 6.32% | -14.8% |
| O=C(Cc1ccccn1)N1C[C@@H]2CC[C@H](C1)N(Cc1ccccc1)C2=O | -1.24% | -4.09% |
| CC(O)CN(CC(=O)NC(=O)NC1CC1)c1ccccc1 (stereo not drawn) | -1.82% | 4.59% |
| NC(=O)C(CNC(=O)COCC(F)(F)F)Cc1ccc(F)cc1 (stereo not drawn) | 0.689% | 4.66% |
| N#CCCN(C(=O)CN1CCCC1Cc1ccccc1)c1ccccc1 (stereo not drawn) | 2.91% | 27.4% |
| CC(C)c1nnc2n1CCN(CC(=O)N1CCc3ccccc3C1)C2 | -3.72% | -17% |
| O=C(CCn1cccn1)N1C[C@@H]2CC[C@H](C1)N(Cc1ccccn1)C2=O | 0.301% | 3.51% |
| CC(C)c1csc(C2CCCN(C(=O)c3ncccn3)C2)n1 (stereo not drawn) | -2.21% | -20% |
| COCC1c2c(cnn2CC2CC2)CCN1Cc1ccc(OC)cc1 (stereo not drawn) | 0.786% | 4.64% |
| CCn1c(Cn2cncn2)nnc1C1CCN(Cc2ccc(C)o2)CC1 | -3.48% | 18.7% |
| O=c1c(-c2ccnc(NC3CCOCC3)n2)cnc2sc(Cl)cn12 | -3.81% | -50% |
| CCc1nc(CN2CCCN(C(=O)C(C)COC)CC2)cs1 (stereo not drawn) | -0.303% | -63.3% |
| Cn1cc(C2CCCN2Cc2csc(C(C)(C)C)n2)cn1 (stereo not drawn) | -4.83% | -11.7% |
| Cn1cc(CNCCn2cccn2)c(-c2cccnc2)n1 | 1.65% | -0.247% |
| O=C(C1CCOCC1)N1CCC2(CC1)CC(Oc1ccccc1)CO2 (stereo not drawn) | -1.89% | 25.7% |
| N#Cc1cnn(-c2ccc(C(=O)Nc3ccccn3)cc2)c1N | -3% | -40.7% |
| CC(C)(C)c1noc(CN2CCCN(Cc3cccs3)CC2)n1 | -4.01% | -1.06% |
| O=C(NC[C@@H]1CCCN1)c1cc(COc2cccc(C(F)(F)F)c2)[nH]n1 | 1.98% | -15.7% |
| CCc1nc(C2CCCN(C(=O)c3cccc4c3ccn4C)C2)no1 (stereo not drawn) | -0.845% | 4.78% |
